Experimental data published in PubChem BioAssay (EPA / NIEHS).
Inconclusive results are not listed. Activity calls are given as the source filed them. The calls were made as follows, unless noted: active = hit-call score of the fitted dose curve at least 0.9, where 1 is the maximum; inactive = score below 0.9.

Assays:
[1] = CCTE_Shafer_MEA_acute_burst_number: CCTE's Neural Acute Assay for Single-Electrode Bursts, Shafer Lab (AID 2284013)
Summary of the method: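 Percent change in single-electrode burst number per well, from 40-min recordings taken before and after adding compound (0.03-40 uM) to primary rat cortical neurons on MEA plates at DIV 13 or 15, 37 C.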

[2] = CCTE_Shafer_MEA_acute_burst_duration_mean: CCTE's Neural Acute Assay for Mean Burst Duration, Shafer Lab (AID 2284014);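 also: hits are decreases in mean burst duration relative to DMSO controls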
Summary of the method: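 Rat cortical cultures, DIV 13/15; 40 min baseline, then 40 min with compound (0.03-40 uM), 37 C. Spikes: 300-5000 Hz band-pass, 8x rms threshold. Read-out: % change in mean single-electrode burst duration, DMSO-referenced, loss direction.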

[3] = CCTE_Shafer_MEA_acute_per_burst_spike_number_mean: CCTE's Neural Acute Assay for Average Number of Spikes Per Burst, Shafer Lab (AID 2284015);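 also: hits are decreases in mean spikes per burst versus baseline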
Summary of the method: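 We recorded spontaneous network firing of rat cortical neurons for 40 min before and 40 min during exposure to compound at 0.03-40 uM, at 37 C. Spikes were detected adaptively at 8x rms noise, and the change in average spikes per burst was fitted against DMSO.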

[4] = CCTE_Shafer_MEA_acute_interburst_interval_mean: CCTE's Neural Acute Assay for Mean Interburst Interval, Shafer Lab (AID 2284016);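 also: percent change of mean interburst interval versus each well's own pre-dose baseline; curves fitted for decrease in interburst interval relative to DMSO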
Summary of the method: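 MEA recording of spontaneous network bursting in primary rat cortical cultures; mean interburst interval was compared before and after a 40-min compound exposure (0.03-40 uM) and expressed as percent change, relative to DMSO.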

[5] = CCTE_Shafer_MEA_acute_burst_percentage_mean: CCTE's Neural Acute Assay for Percentage of Spikes in a Burst, Shafer Lab (AID 2284017);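 as to AC50: curve fitted for loss of signal so potency reflects decreased burst percentage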
Summary of the method: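 Compounds were tested at 0.03-40 uM on primary rat cortical neuron networks grown over microelectrodes, with at least three wells per compound. Spontaneous firing was recorded for 40 min before and 40 min after dosing, and the change in burst percentage was computed per well.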

[6] = CCTE_Shafer_MEA_acute_burst_percentage_std: CCTE's Neural Acute Assay for Standard Deviation of Burst Percentage, Shafer Lab (AID 2284018);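 also: fitted in the negative direction so actives lower burst percentage SD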
Summary of the method: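 Rat primary cortical neurons on 48-well MEAs, DIV 13 or 15, 37 C. 40-min baseline then 40-min recording with compound (0.03-40 uM); well-level SD of per-electrode burst spike percentage, expressed as percent change from baseline.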

[7] = CCTE_Shafer_MEA_acute_per_network_burst_spike_number_std: CCTE's Neural Acute Assay for Standard Deviation of Number of Spikes in a Network Burst, Shafer Lab (AID 2284020);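 also: fitted for decrease in spike-number SD versus DMSO so actives lower it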
Summary of the method: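 Rat cortical cultures, DIV 13/15, 37 C; 20-min stabilisation, 40-min baseline, compound 0.03-40 uM, 40-min re-record. Spikes detected at 8x rms noise (300-5000 Hz band-pass). Readout: % change from baseline in per-burst spike-number SD.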

[8] = CCTE_Shafer_MEA_acute_per_network_burst_electrodes_number_mean: CCTE's Neural Acute Assay for Mean Number of Electrodes in a Network Burst, Shafer Lab (AID 2284021);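 also: curves fitted for decreases only so hits reduce electrodes per burst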
Summary of the method: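 Percent change from baseline was computed as mean electrode count per network burst, comparing 40 min recordings before and during compound (0.03-40 uM) exposure. Cultures were rat cortical neurons at DIV 13 or 15, recorded on MEAs at 37 C with an adaptive 8x rms threshold.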

[9] = CCTE_Shafer_MEA_acute_network_burst_percentage: CCTE's Neural Acute Assay for Percentage of Network Bursts, Shafer Lab (AID 2284022);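 also: curves fitted for loss so actives lower network burst percentage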
Summary of the method: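 Network burst percentage (spikes in network bursts divided by total spikes) recorded at 37 C over 40 min baseline and 40 min after compound, 0.03-40 uM, in rat cortical cultures at DIV 13 or 15. Analysed as percent change from baseline versus DMSO.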

[10] = CCTE_Harrill_HTTr_CellCount_MCF7: CCTE's Cell Proliferation Assessment for the High-Throughput Transcriptomics (HTTr) Platform, Harrill Lab (AID 2284012; active = hit-call score of the fitted dose curve at least 0.9, where 1 is the maximum;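 also: cells exposed to compound for six hours; intended direction is loss of nuclei count meaning fewer cells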)
Summary of the method: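 Cell count served as viability reporter: loss of Hoechst-stained nuclei, counted by high content imaging, marks decreased growth or survival. Exposure was 6 h in MCF-7 cells across eight concentrations, with DMSO as baseline.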

**Q.** Which AC50 [1] does the source give for `Oc1ccccc1Cc1ccccc1O` here?
**A.** 0.159 µM (active)

**Q.** And the AC50 [2]?
**A.** 7.82 µM (active)

**Q.** And the AC50 [3]?
**A.** 8.01 µM (active)

**Q.** What about the AC50 [4] of the same compound?
**A.** 0.1 µM (active)

**Q.** What about the AC50 [5] of the same compound?
**A.** 6.16 µM (active)

**Q.** What about the AC50 [6] of the same compound?
**A.** 8.53 µM (active)

**Q.** And the outcome [7]?
**A.** inactive

**Q.** What about the outcome [8] of the same compound?
**A.** inactive

**Q.** And the AC50 [9]?
**A.** 1.96 µM (active)

**Q.** What does the source list for `c1ccc(Nc2cccc3ccccc23)cc1`?
**A.** AC50 [1]: 1.25 µM (active); AC50 [2]: 15 µM (active); AC50 [3]: 5.6 µM (active); AC50 [4]: 11.7 µM (active); AC50 [5]: 4.86 µM (active); outcome [6]: inactive; AC50 [7]: 1.86 µM (active); outcome [8]: inactive; AC50 [9]: 27.8 µM (active)

**Q.** With `c1ccc2cnccc2c1` as the compound, how does the outcome [10] read?
**A.** inactive

**Q.** With `C=C(C)C1CC=C(C)CC1` (stereo not given) as the compound, how does the outcome [10] read?
**A.** inactive

**Q.** With `C1CNCCN1` as the compound, how does the outcome [10] read?
**A.** inactive

**Q.** What about the outcome [1] of the same compound?
**A.** inactive

**Q.** And the outcome [2]?
**A.** inactive

**Q.** What about the outcome [3] of the same compound?
**A.** inactive

**Q.** What about the outcome [4] of the same compound?
**A.** inactive

**Q.** And the outcome [5]?
**A.** inactive

**Q.** What about the outcome [6] of the same compound?
**A.** inactive

**Q.** What about the outcome [7] of the same compound?
**A.** inactive

**Q.** And the outcome [8]?
**A.** inactive

**Q.** And the outcome [9]?
**A.** inactive

**Q.** For `O=C(O)CCC(=O)O`, which outcome [10] is on record?
**A.** inactive

**Q.** Which outcome [10] does the source give for `O=C(O)/C=C/c1ccccc1` here?
**A.** inactive

**Q.** Which outcome [10] does the source give for `CCCCC/C=C\C/C=C\CCCCCCCC(=O)O` here?
**A.** inactive

**Q.** Which outcome [1] does the source give for `Nc1nc(N)nc(-c2ccccc2)n1` here?
**A.** inactive

**Q.** And the outcome [2]?
**A.** inactive

**Q.** What about the outcome [3] of the same compound?
**A.** inactive

**Q.** And the outcome [4]?
**A.** inactive

**Q.** What about the outcome [5] of the same compound?
**A.** inactive

**Q.** And the outcome [6]?
**A.** inactive

**Q.** And the outcome [7]?
**A.** inactive

**Q.** And the outcome [8]?
**A.** inactive

**Q.** And the outcome [9]?
**A.** inactive

**Q.** With `CCOC(=O)C1=NOC(c2ccccc2)(c2ccccc2)C1` as the compound, how does the outcome [10] read?
**A.** inactive

**Q.** With `N#Cc1ccc(C2CCCc3cncn32)cc1` (stereo not given) as the compound, how does the outcome [10] read?
**A.** inactive

**Q.** With `CC(C)(O)Cc1ccccc1` as the compound, how does the outcome [10] read?
**A.** inactive
